Publication PMC7819943, “Rice protein-binding microarrays: a tool to detect cis-acting elements near promoter regions in rice”
In all, about 35,000 sequences were measured (“fluorescence intensity (a.u.)”: median about 10,000, highest 2% from about 52,000 on). What follows is part of a selection rich in the highest values, with near analogues and random picks from the rest.

molecular target: T1, OsWOX13 (Oryza sativa, UniProt Q5QMM3 1-267); experiment: protein-binding microarray (RPBM); PBS, 2% BSA, 51.3 ng/ul salmon testes DNA, 50 uM zinc acetate, 200 nM TF, 25 C, 1 h; high values mean tight binding; conditions: protein: recombinant; tags: N-terminal polyhistidine and DsRed monomer fusion (pET32a); label: CyDye5-dUTP incorporated in the synthesized complementary strand; 3' TTTTT single-stranded linker to array surface; dsDNA, one strand shown
T1 sequence: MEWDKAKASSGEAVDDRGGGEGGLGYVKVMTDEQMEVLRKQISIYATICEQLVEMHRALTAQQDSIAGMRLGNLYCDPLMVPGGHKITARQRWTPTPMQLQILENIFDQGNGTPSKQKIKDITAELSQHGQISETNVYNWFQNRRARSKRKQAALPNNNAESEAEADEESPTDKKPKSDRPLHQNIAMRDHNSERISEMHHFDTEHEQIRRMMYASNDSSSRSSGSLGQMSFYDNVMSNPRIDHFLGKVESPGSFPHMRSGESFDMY
Procedure, shortened: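 The binding signal is fluorescence intensity per array feature (arbitrary units). Readings came from an Axon 4000B scanner after a washed, 2% BSA-blocked, double-stranded custom Agilent array had been incubated for 1 h at 25 °C with 200 nM protein and 50 µM zinc acetate. The protein was a Ni–NTA-purified transcription factor fused N-terminally to polyhistidine and DsRed, expressed in E. coli BL21-CodonPlus.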

Sequence | binding signal
ATCAATTTTAAAATTAAATTTTAATTTTAAATTTTGAATTCGGAGTCACCTAGTGCAG | 26900 fluorescence intensity (a.u.)
ATAATATTTAATATTTAATTAATTATGTGCTAATAAATCGCGGAGTCACCTAGTGCAG | 14300 fluorescence intensity (a.u.)
ATGATAGATTAAATCAAATTATCATGTTATGGGTATAGCCCGGAGTCACCTAGTGCAG | 53200 fluorescence intensity (a.u.)
CCACGCCAATTAGCATCCCACGTTTCGCCTTTGATTGTGGCGGAGTCACCTAGTGCAG | 10600 fluorescence intensity (a.u.)
TTAATTGATTTAGTTGGTGACCTTATATCTTGTTTAGATACGGAGTCACCTAGTGCAG | 60600 fluorescence intensity (a.u.)
ATGGATTAATTAGGCTCAAAAGATTTGTCTCACTATTTCCCGGAGTCACCTAGTGCAG | 13500 fluorescence intensity (a.u.)
TAGCCACCGTGATTGATTGATCTATAGATCGATTGGTGCCCGGAGTCACCTAGTGCAG | 64000 fluorescence intensity (a.u.)
TTAATTGGATTGTTTTGATTCGTTGGAGAAGTTAGGAATACGGAGTCACCTAGTGCAG | 28600 fluorescence intensity (a.u.)
TTCTGATCACAGATCAATTACTCTTGATCGCCCATTTATTCGGAGTCACCTAGTGCAG | 9590 fluorescence intensity (a.u.)
AATTTCTTGTTCAATCATTTCATATATATATACATGTAGGCGGAGTCACCTAGTGCAG | 6120 fluorescence intensity (a.u.)
ACATTAATGATTAGAGACTATATTGTCTCTAACTGTTGTACGGAGTCACCTAGTGCAG | 39900 fluorescence intensity (a.u.)
ACATGATAGACTAATGAGTAGATTGTTGTCCTAATTAGCTCGGAGTCACCTAGTGCAG | 54100 fluorescence intensity (a.u.)
TTAAATTTATACCCCACTTATATCTCACTTACACATCACTCGGAGTCACCTAGTGCAG | 7930 fluorescence intensity (a.u.)
GAAAATGTTCCATCTGATTATAAATTATTATATTTTGGGACGGAGTCACCTAGTGCAG | 4000 fluorescence intensity (a.u.)
ATTTGTATAATTGGAACCATGCCATTCCAACACAACAAAACGGAGTCACCTAGTGCAG | 6320 fluorescence intensity (a.u.)
TTGATCATGATGATATTTAATTTGTTTAGATCACACACTACGGAGTCACCTAGTGCAG | 10200 fluorescence intensity (a.u.)
ATTATACTATGATTGTACTGTAATTACATCTGTCAAATTTCGGAGTCACCTAGTGCAG | 24500 fluorescence intensity (a.u.)
AAGACTAAAGGCTCAATTGATTGGACGGGAGATATGAAAACGGAGTCACCTAGTGCAG | 9490 fluorescence intensity (a.u.)
CTTAATTAGCTCTAGCGAGCTAGCTAGCTTGCTCTGTCTTCGGAGTCACCTAGTGCAG | 24200 fluorescence intensity (a.u.)
TTACCAAATTTCACTGTTAACAGCGGTGCGTGGGTATTGACGGAGTCACCTAGTGCAG | 6390 fluorescence intensity (a.u.)
TAAGCCTAATTAATTTGTCATTAGCAAATGTTTACTATAGCGGAGTCACCTAGTGCAG | 30300 fluorescence intensity (a.u.)

Sequence | binding signal
ACAAACACGTAATAACATTAATTTCAATCTACACATCATACGGAGTCACCTAGTGCAG | 9270 fluorescence intensity (a.u.)
CCTTAATTAATTAATTAATTACGTGCTATTTATTTCTTGGCGGAGTCACCTAGTGCAG | 55300 fluorescence intensity (a.u.)
TTCAATTGATGTTCTTGCTTGCAAGTTGCAACGAGATTTGCGGAGTCACCTAGTGCAG | 7920 fluorescence intensity (a.u.)
TTGATATTCTTTATATGATTATATAGGATTGGTCTCCCTCCGGAGTCACCTAGTGCAG | 3530 fluorescence intensity (a.u.)
TATTTTGGACCCATGATAGATTGATTTAGAACATGCGGAGCGGAGTCACCTAGTGCAG | 11400 fluorescence intensity (a.u.)
CATGAATTGGAAGATTTGATGCACTGATACTCCATGAAGACGGAGTCACCTAGTGCAG | 8060 fluorescence intensity (a.u.)
TACTACTAATTATTGTCTTCTTAGTAATCACCAAGTGTGCCGGAGTCACCTAGTGCAG | 20700 fluorescence intensity (a.u.)
ACCATTGATGGTCCCAATTTAAAATATTTGGCCGAATCTTCGGAGTCACCTAGTGCAG | 3840 fluorescence intensity (a.u.)
AATTCTGTGATTAGCGGGTGCTTTTCGAATGGATGGCATGCGGAGTCACCTAGTGCAG | 29200 fluorescence intensity (a.u.)
GATAATTGAGGGATTATTTTATGGATATACTAGATCTGCACGGAGTCACCTAGTGCAG | 52400 fluorescence intensity (a.u.)
TCTAATTAATCCATGATTAGCCTATGTGATGCTACAGTAACGGAGTCACCTAGTGCAG | 25100 fluorescence intensity (a.u.)
GGCTATTTCGTCCCAATTACCAATGGGCTAATTTTGGATCCGGAGTCACCTAGTGCAG | 5000 fluorescence intensity (a.u.)
GGTTTATTCAATTATGAAATTTTACTCCCCTATGTACTAACGGAGTCACCTAGTGCAG | 11100 fluorescence intensity (a.u.)
CCCAAACGCCCTGAAATCAAATTGAATATTCCAATTTGCACGGAGTCACCTAGTGCAG | 4630 fluorescence intensity (a.u.)
GTCATTTTAATTGCAAATGCTTTTATATGTTGTTTCTTTCCGGAGTCACCTAGTGCAG | 6630 fluorescence intensity (a.u.)
TTCAATTGATTATGAACTGCTTGTACTCTAATCAATGGTACGGAGTCACCTAGTGCAG | 55800 fluorescence intensity (a.u.)
TCCACAATTTGCTAATCATATTTCTGTTGATAATGATAATCGGAGTCACCTAGTGCAG | 7820 fluorescence intensity (a.u.)
TAACCTTAATTAATTGATTAAATTACAAATATTCTAGCCCCGGAGTCACCTAGTGCAG | 44000 fluorescence intensity (a.u.)
TTGAGCCTAATTACGCCATGATTTGACAATGTGATGCTACCGGAGTCACCTAGTGCAG | 40200 fluorescence intensity (a.u.)
TAATCTGTGATGATGGATTCTCGTTAAGCATATGTTCTTTCGGAGTCACCTAGTGCAG | 5830 fluorescence intensity (a.u.)
CAGCCGGATTGATTGCGTAGCTGTGTGCAAGGCTGGGCGACGGAGTCACCTAGTGCAG | 35900 fluorescence intensity (a.u.)
